Data: PubChem BioAssay (Tox21)
Records with an inconclusive call do not appear. Entries that show only a call come without a potency. A number with no mark means an inactive call. The source made the active and inactive calls. Calls come from the whole dose curve; as a rule, active = well fitted curve in the direction sought with a large enough effect in the repeat runs; inconclusive = weak or mixed curves; inactive = no such curve, though single readings can be large; an effect the other way counts as inactive or inconclusive.

Assays:
[1] = qHTS assay to identify small molecule agonists of the RXR signaling pathway - cell viability counter screen (AID 1159529); note: nearly all actives have a fitted effect of over 50% in size; note: potency is the fitted concentration of half-maximal effect;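 for activity change, negative = cytotoxicity: HEK 293T cells carrying an RXR-alpha UAS beta-lactamase reporter; series mostly up to about 77 µM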
In short: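 Viability read-out for the RXR-alpha agonist qHTS: luminescent CellTiter-Glo signal after 30 min at RT. HEK 293T bla reporter cells, 2% charcoal-stripped FBS, 16 hr compound incubation; tetraoctyl ammonium bromide as cytotoxic control.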

[2] = qHTS assay to identify small molecule antagonists of the retinoid acid receptor (RAR) signaling pathway - cell viability counter screen (AID 1159551); note: nearly all actives have a fitted effect of over 35% in size
In short: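 Luminescent ATP quantitation (CellTiter-Glo) gave cell viability in C3RL4 cells exposed to test chemicals for 6 h at 37 C alongside 1 uM final retinol.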

[3] = qHTS assay to identify small molecule antagonists of the retinoic acid receptor (RAR) signaling pathway (AID 1159552; note: nearly all actives have a fitted effect of over 50% in size)
In short: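 Using a RARE-driven luciferase construct in C3RL4 cells, retinol at 1 uM final provided the agonist stimulus while compounds were co-applied. After 6 hours at 37 C, luminescence was recorded to flag inhibitors of retinol signaling.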

[4] = qHTS assay to identify small molecule agonists of the retinoic acid receptor (RAR) signaling pathway (AID 1159553)
In short: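 Luminescence from a RARE-driven luciferase reporter in C3RL4 cells served as the read-out, measured after 30 min with detection reagent at room temperature. Compounds in DMSO were applied for 6 hr at 37 C following overnight seeding.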

Row | Structure (SMILES) | activity change, negative = cytotoxicity [1] | activity change, negative = cytotoxicity [2] | activity, negative = inhibition [3] | Potency [1] | Potency [2] | Potency [3] | Potency [4]
1 | NC[C@H]1O[C@H](O[C@H]2[C@H](O)[C@@H](O[C@H]3O[C@H](CO)[C@@H](O)[C@H](N)[C@H]3O)[C@H](N)C[C@@H]2N)[C@H](O)[C@@H](O)[C@@H]1O | -2.14% [at 6.97 µM] | -0.107% [at 8.39 µM] | 7.6% [at 8.39 µM] | – | – | – | –
2 | CC(=O)c1ccc2c(c1)[C@H](NC(=O)c1ccc(F)cc1)[C@@H](O)C(C)(C)O2 | – | – | – | inactive | inactive | inactive | inactive
3 | CC(=O)/C(C)=C/C1C(C)=CCCC1(C)C (centres undefined) | – | – | – | inactive | inactive | inactive | inactive
4 | Cc1cccc(OCCOc2cccc(C)c2)c1 | – | – | – | inactive | inactive | inactive | –
5 | C=C(C)C(=O)OC(C)C | – | – | – | inactive | inactive | inactive | –
6 | Cc1ncsc1CCO | – | – | – | inactive | inactive | inactive | inactive
7 | CCCCCCCCCCCCCCC1CO1 (centres undefined) | – | – | – | inactive | inactive | inactive | inactive
8 | O=C(NS(=O)(=O)/C=C/c1cccs1)c1ccc(F)cc1Br | – | – | – | inactive | inactive | inactive | inactive
9 | CC(C)(C)c1cc(CO)cc(C(C)(C)C)c1O | – | – | – | inactive | inactive | inactive | inactive
10 | CCCCC(CC)(CO)CO | – | – | – | inactive | inactive | inactive | inactive
11 | CC(C)c1cccc(C(C)C)c1NC(=O)NS(=O)(=O)c1cc(C(C)(C)O)co1 | – | – | – | inactive | inactive | inactive | inactive
12 | Nc1nc(N)c2nc(CNc3ccc(C(=O)N[C@@H](CCC(=O)O)C(=O)O)cc3)cnc2n1 | – | – | – | inactive | inactive | inactive | inactive
13 | CCN1CCC[C@H]1CNC(=O)c1c(OC)ccc(Br)c1OC | – | – | – | inactive | inactive | inactive | inactive
14 | CCN(CC)CCc1nc(-c2ccccc2)no1 | – | – | – | inactive | inactive | inactive | –
15 | Nc1nc(CC(=O)O)cs1 | – | – | – | 21.9 µM (active) | inactive | inactive | –
16 | O=C(O)Cc1cc(I)c(Oc2ccc(O)c(I)c2)c(I)c1 | – | – | – | inactive | inactive | inactive | inactive
17 | CN1CCN(C2=Nc3ccccc3Sc3ccc(Cl)cc32)CC1 | – | – | – | inactive | inactive | inactive | inactive
18 | CC(CN)CCCN (centres undefined) | – | – | – | inactive | inactive | inactive | –
19 | Nc1ccc(C(=O)N2CC3CC(CN(Cc4ccccc4)C3)C2)cc1 | – | – | – | inactive | inactive | inactive | inactive
20 | CCCCCOC(=O)COc1cc(N2C(=O)C3=C(CCCC3)C2=O)c(F)cc1Cl | – | – | – | inactive | inactive | inactive | inactive
21 | CCCCCCCCCC(=O)OCC | – | – | – | inactive | inactive | inactive | inactive

Row | Structure (SMILES) | activity change, negative = cytotoxicity [1] | activity change, negative = cytotoxicity [2] | activity, negative = inhibition [3] | Potency [1] | Potency [2] | Potency [3] | Potency [4]
22 | CCN(CC)C(C)=O | – | – | – | inactive | inactive | inactive | inactive
23 | Cc1ccccn1 | – | – | – | inactive | inactive | inactive | inactive
24 | CC(O)C1CCCCC1 (centres undefined) | – | – | – | inactive | inactive | inactive | inactive
25 | CC/C(=C\C(=N/O)C(N)=O)C(C)[N+](=O)[O-] (centres undefined) | – | – | – | inactive | inactive | inactive | –
26 | CC(=O)/C=C/C1C(C)=CCCC1(C)C (centres undefined) | – | – | – | inactive | inactive | inactive | inactive
27 | CCOc1ccc(NC(=O)CC(C)=O)cc1 | – | – | – | inactive | inactive | inactive | inactive
28 | O=C(CCN1CCN2CCCC2C1)N1c2ccccc2Sc2ccc(Cl)cc21 (centres undefined) | -22.2% [at 15.8 µM] | -0.0558% [at 19 µM] | -11.3% [at 19 µM] | – | – | – | inactive
29 | Oc1ccc2c(c1)OCO2 | – | – | – | inactive | inactive | inactive | inactive
30 | ClC(Cl)(Cl)c1ccc(C(Cl)(Cl)Cl)cc1 | – | – | – | inactive | inactive | inactive | inactive
31 | CN(C)CCCNCCCN | – | – | – | 48.8 µM (active) | inactive | inactive | inactive
32 | CC(=O)NCCCS(=O)(=O)O | – | – | – | inactive | inactive | inactive | –
33 | O=C1Nc2cc(Cl)ccc2Oc2ccccc21 | – | – | – | inactive | inactive | inactive | inactive
34 | Cc1ccc(C(=O)C(C)CN2CCCCC2)cc1 (centres undefined) | – | – | – | inactive | inactive | inactive | inactive
35 | CC(=O)O[C@@H]1C(=O)O[C@@H]2[C@H]1OC(=O)[C@@H]2OC(C)=O | – | – | – | inactive | inactive | inactive | inactive
36 | CCOC(=O)CC(=O)c1cc(F)c(Cl)nc1Cl | – | – | – | inactive | inactive | inactive | inactive
37 | Cn1c(N)nc2nc[nH]c2c1=O | – | – | – | inactive | inactive | inactive | inactive
38 | OCC1CC2CC1C1CCC(CO)C21 (centres undefined) | – | – | – | inactive | inactive | inactive | inactive
39 | CC(C)CCCC(C)CCO (centres undefined) | – | – | – | inactive | inactive | inactive | –
40 | O=C(C(=O)c1ccc(Br)cc1)c1ccc(Br)cc1 | 5.23% [at 15.8 µM] | 1.34% [at 19 µM] | 45.5% [at 19 µM] | – | – | – | inactive
41 | O=C(O)COC(=O)Cc1ccccc1Nc1c(Cl)cccc1Cl | – | – | – | inactive | inactive | inactive | inactive
42 | C=CC(C)(CCC=C(C)C)OC(=O)c1ccccc1 (centres undefined) | – | – | – | inactive | inactive | inactive | inactive
